Measurements taken from PubChem BioAssay AID1851 (National Center for Advancing Translational Sciences (NCATS), 2009).
Out of some 16,000 compounds screened, about 2,600 (16%) were called active. Another 20% or so got no clear call; they are omitted. Only a sample is shown. A number with no mark means an inactive call. Calls come from the whole dose curve; as a rule, active = well fitted curve in the direction sought with a large enough effect; inconclusive = small, poorly fitted or top-dose-only effect, or effect the other way; inactive = no such curve, though single readings can be large or run the other way.

Molecular target: Cytochrome P450 2D6 (Homo sapiens) (UniProt P10635)
Sequence (P10635 whole entry, looked up): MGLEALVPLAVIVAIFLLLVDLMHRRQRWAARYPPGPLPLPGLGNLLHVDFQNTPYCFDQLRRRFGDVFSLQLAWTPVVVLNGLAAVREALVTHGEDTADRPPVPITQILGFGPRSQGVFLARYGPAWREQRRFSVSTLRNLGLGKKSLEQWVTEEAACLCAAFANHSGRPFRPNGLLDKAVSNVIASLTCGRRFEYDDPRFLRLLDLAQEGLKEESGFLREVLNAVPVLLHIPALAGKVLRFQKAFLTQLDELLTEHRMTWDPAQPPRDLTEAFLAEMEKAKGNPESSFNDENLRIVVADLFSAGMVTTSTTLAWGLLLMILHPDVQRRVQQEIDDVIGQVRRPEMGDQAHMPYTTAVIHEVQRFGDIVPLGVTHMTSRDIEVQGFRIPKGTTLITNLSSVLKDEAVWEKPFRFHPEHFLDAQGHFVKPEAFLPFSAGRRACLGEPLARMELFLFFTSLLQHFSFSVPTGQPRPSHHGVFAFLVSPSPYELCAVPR
Experiment: Cytochrome panel assay with activity outcomes
Settings: recombinant CYP, pro-luciferin dealkylation, luminescence, p450-cyp2d6; series mostly up to 57.1 µM; activity, negative = inhibition: at the top concentration
% is set by controls: 0 for no effect and ±100 for the full control effect.

Row | SMILES | activity, negative = inhibition | AC50
1 | O=C(COc1ccccc1C(=O)N/N=C\c1ccc(O)c(O)c1)N/N=C/c1ccc(O)c(O)c1 | -6.7% | –
2 | Cc1nc(SCC(=O)NCCc2ccc(Cl)cc2)nc(C)c1C | – | 3.55 µM (active)
3 | Cn1c(=O)c(-c2ccc(F)cc2)nc2cnc(N3CCOCC3)nc21 | 4.78% | –
4 | c1ccc(C[n+]2cccc(-c3cc4ccccc4[nH]3)c2)cc1 | – | 1.26 µM (active)
5 | CN(CCCNC(=O)C1CCN(S(=O)(=O)c2cccc3nsnc23)CC1)Cc1ccccc1 | – | 5.01 µM (active)
6 | C[C@@H](C(=O)NCc1ccccn1)[C@@H]1C[C@@]1(C)[C@@H](NC(=O)OCc1ccccc1)c1ccccc1 | – | 12.6 µM (active)
7 | Cc1ccc(C)c(S(=O)(=O)NCc2ccc(C(=O)N3CCC(Cc4ccccc4)CC3)cc2)c1 | -14.3% | –
8 | N#Cc1c(-c2ccccc2)cc(-c2ccccc2)nc1SCc1nnc(-c2ccccc2)o1 | 27.3% | –
9 | CCC(=O)NC(NCC1CCCO1)C(Cl)(Cl)Cl (stereo not drawn) | -1.46% | –
10 | CC(=O)Nc1c2c3c(cccc3n(C)c1=O)C(=O)c1ccccc1-2 | 8.07% | –
11 | CN(C)Cc1ccc(C(C)(C)C)cc1-c1cc(C(C)(C)C)ccc1CN(C)C | -2% [at 11.4 µM] | –
12 | CCSc1nnc2n(N)c(=O)c3ccccc3n12 | -7.64% | –
13 | CC1CC(=O)c2cnc(N)nc2C1 (stereo not drawn) | -2.38% | –
14 | COc1ccc2[nH]cc(CCNc3nc(-c4ccccc4OC)nc4ccccc34)c2c1 | – | 12.6 µM (active)
15 | CCCS(=O)(=O)N1CCCC(C(=O)NCCN2CCOCC2)C1 (stereo not drawn) | 4.14% | –
16 | COc1cccc(OCc2nnc(SCC(=O)NCc3ccco3)n2C)c1 | -15% | –
17 | CC(C)[C@@H](OCc1ccccc1)[C@H](C)/C=N\OC[C@@H](O)[C@@H]1O[C@@H]2OC(C)(C)O[C@@H]2[C@H]1O | 15.3% [at 11.4 µM] | –
18 | COC(=O)c1cn(NC(=O)c2ccc(F)cc2)c(=O)c2ccccc12 | -22.3% | –
19 | COCc1cc(=O)[nH]c2cc(NC(=O)C(F)(F)F)c(C)cc12 | -0.291% | –
20 | O=C(O)CSc1sc(=S)sc1SCC(=O)O | -6.18% | –
21 | CC(=O)NNc1cccc(Cl)n1 | -5.21% | –
22 | CCn1c(O)c(/C=C2\C=Nc3ccccc32)sc1=Nc1ccc(C)cc1 | -22% | –
23 | C=CCNC(=O)c1ccc(Cn2c(=S)[nH]c3cc4c(cc3c2=O)OCO4)cc1 | 8.13% | –

Row | SMILES | activity, negative = inhibition | AC50
24 | S=C1NC2=C(C(c3ccc(Br)cc3)N1)N1CCC2CC1 (stereo not drawn) | -19.4% | –
25 | CN1C2C=C(N(CCc3c[nH]c4ccccc34)C(=O)c3ccc(Cl)cc3)CC1CC2 (stereo not drawn) | – | 0.398 µM (active)
26 | C#CCCCO/N=C1/C[C@@H](O)[C@@H](O)[C@@H]2[C@@H]3C(=O)N(CCC(=O)OCC)C(=O)[C@H]3CC[C@H]12 | 5.95% [at 11.4 µM] | –
27 | CSc1nc(-c2ccc(C)cc2)[nH]c1S(=O)(=O)c1ccccc1 | -14.3% | –
28 | CCOC(=O)C1CCCN(c2ncnc3c2cnn3-c2ccc(Cl)cc2)C1 (stereo not drawn) | -5.44% | –
29 | CO[C@H]1COC(=O)C/C=C\[C@@H](C)COC(=O)[C@@H](C)NC(=O)C/C=C\[C@@H]1C | 1.11% [at 11.4 µM] | –
30 | CCC/C=C(\CCC)C(NS(=O)(=O)CC12CCC(CC1=O)C2(C)C)c1ccc(C(=O)OC)cc1 (stereo not drawn) | – | 5.01 µM (active)
31 | CCOC(=O)C(C(=O)NCc1ccc(C)cc1)c1ncc(C(F)(F)F)cc1Cl (stereo not drawn) | -3.02% | –
32 | COc1cc(/C=N/NC(=O)c2cccnc2)ccc1OC(=O)c1ccc2c(c1)OCO2 | 10.4% | –
33 | O=[N+]([O-])c1ccc2nc(-c3ccc(Cl)cc3)n(OCc3ccccc3)c2c1 | -6.03% | –
34 | Fc1ccc(C2CC(c3ccco3)=NN2c2ccccc2)cc1 (stereo not drawn) | – | 8.91 µM (active)
35 | Cc1nc2c(ccc3nc(NC(=O)c4ccc5c(c4)OCCO5)sc32)s1 | -17.3% | –
36 | CN(C)c1ccc(-c2nccc(NCc3ccccc3)n2)cc1 | – | 3.16 µM (active)
37 | O=C(CN(Cc1ccco1)C(=O)c1ccccc1)Nc1ccc(Cl)c(Cl)c1 | – | 25.1 µM (active)
38 | COc1cccc2c1C(=O)c1c(O)c3c(c(O)c1C2=O)C[C@@](O)(C(=O)CO)C[C@H]3O[C@H]1C[C@@H](N)[C@H](O)[C@@H](C)O1.[W] | 4.97% [at 11.4 µM] | –
39 | Cc1ccc(-c2cc(C(=O)NCc3ccco3)c3ccccc3n2)s1 | -16.4% | –
40 | CCn1c(C)cc(/C=C2\NC(=O)N(Cc3ccc(Cl)cc3)C2=O)c1C | 4.67% | –
41 | COCCCNC(=O)/C=C/c1ccc(Cl)cc1 | -4.47% | –
42 | Cn1c(=O)c2[nH]c(CCCCc3nc4c([nH]3)c(=O)n(C)c(=S)n4C)nc2n(C)c1=S | -8.04% [at 11.4 µM] | –
43 | COc1ccccc1C(=O)Nc1cc2c(ccc3ccccc32)oc1=O | -3.7% | –
44 | COc1ccc(C(=O)N2CCC[C@@]3(CCN(Cc4cc(C(F)(F)F)cc(C(F)(F)F)c4)C3)C2)cc1 | -10.6% | –
45 | O=C(O)CCC(=O)N1CCc2cc(S(=O)(=O)N3CCCCC3)ccc21 | 4.95% | –
46 | COc1cc(/C=C/C(=O)Nc2ccccc2C(F)(F)F)cc(OC)c1OC | 4.2% | –

Row | SMILES | activity, negative = inhibition | AC50
47 | Cc1ccc(S(=O)(=O)Nc2ccccc2C(=O)c2ccc(C)c(C)c2)cc1 | 2.37% [at 11.4 µM] | –
48 | COc1cc(/C=C/C(=O)N2CCN(CC(O)COc3ccccc3)CC2)cc(OC)c1OC (stereo not drawn) | -5.83% | –
49 | O=C(Nc1ccc(S(=O)(=O)N2CCCCC2)cc1)c1ccc(CN2CCc3ccccc3C2)cc1 | – | 0.251 µM (active)
50 | COc1ccccc1N1CCN(CCN2C(=O)c3ccccc3C(C)(C)C2=O)CC1 | -4.41% | –
51 | Cc1c(Br)c([N+](=O)[O-])nn1CC(=O)NCc1ccccn1 | -9% | –
52 | CCC/C=C(\CCC)C(NS(=O)(=O)c1cccc2cccnc12)c1ccc(-c2ccccc2)cc1 (stereo not drawn) | 3.7% | –
53 | COC(=O)[C@H](Cc1ccccc1)NC(=O)N1CCN(Cc2ccccc2)CC1 | – | 11.2 µM (active)
54 | Cc1cc(-c2n[nH]c(=S)o2)c(C)n1-c1ccccc1 | – | inactive
55 | COc1ccc(N(C)C(=O)c2ccc3nc(-c4ccccc4)c(-c4ccccc4)nc3c2)cc1 | -20% | –
56 | Cn1c(=O)c2cn(-c3ccccc3)cc2n(C)c1=O | -12.6% | –
57 | O=C(/C=C/c1ccc2ccccc2c1)c1ccoc1 | -5.53% | –
58 | O=C(c1cccc(F)c1)N1CCC2(CCN(Cc3cc(C(F)(F)F)cc(C(F)(F)F)c3)CC2)CC1 | 0.176% | –
59 | CCOC(=O)N/N=C1/C[C@@H](O)[C@@H](O)[C@@H]2[C@@H]3C(=O)N([C@@H](C)c4ccccc4)C(=O)[C@H]3CC[C@H]12 | 18.4% [at 11.4 µM] | –
60 | C[C@@H](COc1ccccc1)N(CCCl)Cc1ccccc1 | – | 0.158 µM (active)
61 | N[C@@H](Cc1ccnnc1)C(=O)O | -0.458% [at 11.4 µM] | –
62 | CNc1ncncc1-c1ccccc1OC | -8.63% | –
63 | Cn1c(=O)c2c(ncn2CCO)n(C)c1=O | -0.742% [at 25.6 µM] | –
64 | Cc1nc2sccn2c(=O)c1Cl | 5.34% | –
65 | COc1ccc(NC2=NC(=S)N(c3ccc(C)cc3)C23CCCCC3)cc1 | 23% | –
66 | O=C(CCCCCN1C(=O)c2ccccc2C1=O)NCc1ccccn1 | -2.31% | –
67 | CCOC(=O)CSc1cc(CS(=O)c2ccc(Cl)cc2)nc(-c2ccccc2)n1 (stereo not drawn) | – | 14.1 µM (active)
68 | Cc1ccc(Nc2c([N+](=O)[O-])ccc3c2=NC2(CCCCC2)N=3)cc1 | – | 25.1 µM (active)
